# Experimental data as given in PubChem BioAssay (EPA / NIEHS).
# Calls of active or inactive are those of the source. How the source made its calls: active means hit-call score of the fitted dose curve at least 0.9, where 1 is the maximum; inactive means score below 0.9.
# Target: Nuclear respiratory factor 1 (Homo sapiens) (UniProt Q16656)
# Assay: ATG_NRF1_CIS: Attagene CIS-FACTORIAL HepG2 Assay for human Nuclear Respiratory Factor 1 (NRF1) Orphan Gene (AID 2282987)
# Conditions: HepG2 NRF1 cis-element reporter, Attagene multiplex; actives raise or lower the signal
# Outline: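 Transcriptional reporter readout, one component of a 52-endpoint multiplexed HepG2 panel. Exposure 24 h; mRNA detected via RT-PCR and fluorescent capillary electrophoresis; fitting in both directions against DMSO.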
# Chain of Nuclear respiratory factor 1 (Homo sapiens) (Q16656 whole entry, looked up): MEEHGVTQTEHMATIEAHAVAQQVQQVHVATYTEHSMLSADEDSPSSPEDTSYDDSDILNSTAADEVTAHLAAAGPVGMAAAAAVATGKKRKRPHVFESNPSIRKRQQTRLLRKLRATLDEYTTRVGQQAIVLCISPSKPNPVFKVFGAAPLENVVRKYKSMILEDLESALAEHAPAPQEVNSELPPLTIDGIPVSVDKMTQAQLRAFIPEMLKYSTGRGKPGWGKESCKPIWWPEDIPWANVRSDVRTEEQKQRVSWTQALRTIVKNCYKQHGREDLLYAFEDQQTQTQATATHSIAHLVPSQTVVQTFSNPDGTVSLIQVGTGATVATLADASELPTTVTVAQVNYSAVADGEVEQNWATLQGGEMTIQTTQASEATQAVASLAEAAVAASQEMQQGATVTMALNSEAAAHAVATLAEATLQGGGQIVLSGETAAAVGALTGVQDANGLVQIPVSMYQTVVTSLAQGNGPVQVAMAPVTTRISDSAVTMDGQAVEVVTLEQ
Compound,outcome,AC50
CC(=O)OC(C)(C)C,inactive,–
CCC=C(C)C=O,inactive,–
C=CCCCCCCCCC(=O)OCC,inactive,–
CCCCCC1CCC(=O)O1 (stereo not drawn),inactive,–
CCCCCCCCCCCCCC(=O)OCC,inactive,–
CC(=O)CCc1ccc(O)cc1,inactive,–
CCCCCc1cccc(=O)o1,inactive,–
CCCCCCCCCCCCN1CCOCC1,–,59.8 µM (active)
CC(CO)c1ccccc1 (stereo not drawn),inactive,–
CC(=O)Oc1c(C)c(C)c2c(c1C)CC[C@@](C)(CCC[C@H](C)CCC[C@H](C)CCCC(C)C)O2,inactive,–
CC(C)Cc1ccc(C(C)C(=O)O)cc1 (stereo not drawn),inactive,–
Cc1cccc(O)c1,inactive,–
CC1=C(C=O)C(C)(C)CCC1,inactive,–
O=C(O)C1=NN(c2ccc(S(=O)(=O)O)cc2)C(=O)C1,inactive,–
CCCC1CCOC(C)S1 (stereo not drawn),inactive,–
CCCCOCC(C)OCC(C)O (stereo not drawn),inactive,–
CC(C)=CC(=O)O,inactive,–
CCCCC/C=C\C=C\C(=O)OCC,–,50.4 µM (active)

Compound,outcome,AC50
C=CC(O)CCCCC (stereo not drawn),inactive,–
CCCCCCCCCC(=O)OCC,inactive,–
CC1(C)[C@H](C=C(Cl)Cl)[C@H]1C(=O)OCc1cccc(Oc2ccccc2)c1,inactive,–
CC(C)(O)C(=O)c1ccc(OCCO)cc1,inactive,–
O=S1(=O)CC=CC1,inactive,–
O=C(O)c1cccc(Cl)n1,inactive,–
CCC(=O)OC(C)(C)C1CC=C(C)CC1 (stereo not drawn),inactive,–
Cc1cc(N)n(-c2ccccc2)n1,inactive,–
CC1=CCC(C(C)C)=CC1,inactive,–
C=CCOC(=O)/C=C\C(=O)OCC=C,inactive,–
C=CC(C)(CCC=C(C)C)OC(=O)CC (stereo not drawn),inactive,–
CCCCOCCOCCOCCO,inactive,–
CCCC1CCC(=O)CC1,inactive,–
CC(C)(CO)CO,inactive,–
CCC(C)C1CCCCC1=O (stereo not drawn),inactive,–
C/C=C(\C)C(=O)OC/C=C(\C)CCC=C(C)C,inactive,–
Brc1cc(Br)cc(Br)c1,inactive,–
CCCCCCCC1CCCC1=O (stereo not drawn),inactive,–

# System: not listed separately
# Assay: ATG_NFI_CIS: Attagene CIS-FACTORIAL HepG2 Assay for human Nuclear Factor I (NFI) (AID 2282989)
# Conditions: HepG2 cis-regulatory reporter, NFI response element transcription; actives raise or lower the signal
# Outline: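 HepG2 cells transiently transfected with cis-element-driven multiplexed reporter transcription units, dosed for 24 h. Reporter mRNA quantified by RT-PCR, fluorescent labelling, HpaI digestion and capillary electrophoresis; bidirectional fit versus DMSO baseline.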
Compound,outcome,AC50
CC(=O)OC(C)(C)C,inactive,–
CCC=C(C)C=O,inactive,–
C=CCCCCCCCCC(=O)OCC,inactive,–
CCCCCC1CCC(=O)O1 (stereo not drawn),inactive,–
CCCCCCCCCCCCCC(=O)OCC,inactive,–
CC(=O)CCc1ccc(O)cc1,inactive,–
CCCCCc1cccc(=O)o1,inactive,–
CCCCCCCCCCCCN1CCOCC1,inactive,–
CC(CO)c1ccccc1 (stereo not drawn),inactive,–
CC(=O)Oc1c(C)c(C)c2c(c1C)CC[C@@](C)(CCC[C@H](C)CCC[C@H](C)CCCC(C)C)O2,inactive,–
CC(C)Cc1ccc(C(C)C(=O)O)cc1 (stereo not drawn),inactive,–
Cc1cccc(O)c1,inactive,–
CC1=C(C=O)C(C)(C)CCC1,inactive,–
O=C(O)C1=NN(c2ccc(S(=O)(=O)O)cc2)C(=O)C1,inactive,–
CCCC1CCOC(C)S1 (stereo not drawn),inactive,–
CCCCOCC(C)OCC(C)O (stereo not drawn),inactive,–
CC(C)=CC(=O)O,inactive,–
CCCCC/C=C\C=C\C(=O)OCC,–,40 µM (active)

Compound,outcome,AC50
C=CC(O)CCCCC (stereo not drawn),inactive,–
CCCCCCCCCC(=O)OCC,inactive,–
CC1(C)[C@H](C=C(Cl)Cl)[C@H]1C(=O)OCc1cccc(Oc2ccccc2)c1,inactive,–
CC(C)(O)C(=O)c1ccc(OCCO)cc1,inactive,–
O=S1(=O)CC=CC1,inactive,–
O=C(O)c1cccc(Cl)n1,inactive,–
CCC(=O)OC(C)(C)C1CC=C(C)CC1 (stereo not drawn),inactive,–
Cc1cc(N)n(-c2ccccc2)n1,inactive,–
CC1=CCC(C(C)C)=CC1,inactive,–
C=CCOC(=O)/C=C\C(=O)OCC=C,inactive,–
C=CC(C)(CCC=C(C)C)OC(=O)CC (stereo not drawn),inactive,–
CCCCOCCOCCOCCO,inactive,–
CCCC1CCC(=O)CC1,inactive,–
CC(C)(CO)CO,inactive,–
CCC(C)C1CCCCC1=O (stereo not drawn),inactive,–
C/C=C(\C)C(=O)OC/C=C(\C)CCC=C(C)C,inactive,–
Brc1cc(Br)cc(Br)c1,inactive,–
CCCCCCCC1CCCC1=O (stereo not drawn),inactive,–

# Target: Myc proto-oncogene protein (Homo sapiens) (UniProt P01106)
# Assay: ATG_Myc_CIS: Attagene CIS-FACTORIAL HepG2 Assay for human Myelocytomatosis (Myc) Proto-Oncogene Transcription Factor (AID 2282990)
# Conditions: HepG2, Attagene cis-reporter transcription factor activity; actives raise or lower the signal
# Outline: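 Fluorescence intensity of reporter-specific cDNA fragments, separated by capillary electrophoresis, gives the signal. Transfected HepG2 cells carrying cis-promoter reporter constructs are incubated with compound for 24 h; DMSO serves as baseline.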
# Chain of Myc proto-oncogene protein (Homo sapiens) (P01106 whole entry, looked up): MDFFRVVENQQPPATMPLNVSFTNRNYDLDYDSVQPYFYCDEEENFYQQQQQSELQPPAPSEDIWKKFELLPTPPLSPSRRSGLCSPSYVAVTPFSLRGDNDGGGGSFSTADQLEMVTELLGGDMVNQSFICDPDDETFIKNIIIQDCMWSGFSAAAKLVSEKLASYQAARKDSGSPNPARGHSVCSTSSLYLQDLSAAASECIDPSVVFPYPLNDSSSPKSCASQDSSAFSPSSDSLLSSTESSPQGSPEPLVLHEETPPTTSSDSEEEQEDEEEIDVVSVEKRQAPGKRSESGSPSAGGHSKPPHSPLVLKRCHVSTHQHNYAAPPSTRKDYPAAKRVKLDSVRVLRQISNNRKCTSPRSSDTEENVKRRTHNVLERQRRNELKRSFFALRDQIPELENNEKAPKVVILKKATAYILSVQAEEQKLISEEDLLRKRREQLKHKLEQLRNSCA
row,Compound,outcome
1,CC(=O)OC(C)(C)C,inactive
2,CCC=C(C)C=O,inactive
3,C=CCCCCCCCCC(=O)OCC,inactive
4,CCCCCC1CCC(=O)O1 (stereo not drawn),inactive
5,CCCCCCCCCCCCCC(=O)OCC,inactive
6,CC(=O)CCc1ccc(O)cc1,inactive
7,CCCCCc1cccc(=O)o1,inactive
8,CCCCCCCCCCCCN1CCOCC1,inactive
9,CC(CO)c1ccccc1 (stereo not drawn),inactive
10,CC(=O)Oc1c(C)c(C)c2c(c1C)CC[C@@](C)(CCC[C@H](C)CCC[C@H](C)CCCC(C)C)O2,inactive
11,CC(C)Cc1ccc(C(C)C(=O)O)cc1 (stereo not drawn),inactive
12,Cc1cccc(O)c1,inactive
13,CC1=C(C=O)C(C)(C)CCC1,inactive
14,O=C(O)C1=NN(c2ccc(S(=O)(=O)O)cc2)C(=O)C1,inactive
15,CCCC1CCOC(C)S1 (stereo not drawn),inactive
16,CCCCOCC(C)OCC(C)O (stereo not drawn),inactive
17,CC(C)=CC(=O)O,inactive
18,CCCCC/C=C\C=C\C(=O)OCC,inactive

row,Compound,outcome
1,C=CC(O)CCCCC (stereo not drawn),inactive
2,CCCCCCCCCC(=O)OCC,inactive
3,CC1(C)[C@H](C=C(Cl)Cl)[C@H]1C(=O)OCc1cccc(Oc2ccccc2)c1,inactive
4,CC(C)(O)C(=O)c1ccc(OCCO)cc1,inactive
5,O=S1(=O)CC=CC1,inactive
6,O=C(O)c1cccc(Cl)n1,inactive
7,CCC(=O)OC(C)(C)C1CC=C(C)CC1 (stereo not drawn),inactive
8,Cc1cc(N)n(-c2ccccc2)n1,inactive
9,CC1=CCC(C(C)C)=CC1,inactive
10,C=CCOC(=O)/C=C\C(=O)OCC=C,inactive
11,C=CC(C)(CCC=C(C)C)OC(=O)CC (stereo not drawn),inactive
12,CCCCOCCOCCOCCO,inactive
13,CCCC1CCC(=O)CC1,inactive
14,CC(C)(CO)CO,inactive
15,CCC(C)C1CCCCC1=O (stereo not drawn),inactive
16,C/C=C(\C)C(=O)OC/C=C(\C)CCC=C(C)C,inactive
17,Brc1cc(Br)cc(Br)c1,inactive
18,CCCCCCCC1CCCC1=O (stereo not drawn),inactive
